# Measurements from PubChem BioAssay (NCATS).
# Results filed as inconclusive are left out. Active and inactive are the calls of the source. Unless noted, calls come from the whole dose curve; as a rule, active = well fitted cell-killing curve with a large enough effect; inconclusive = small, poorly fitted or top-dose-only effect, or effect the other way; inactive = no such curve, though single readings can be large or run the other way.
# Experiments:
# [1] = Quantitative High-Throughput drug screen in 47 multiple myeloma cell lines against the NCATS MIPE library collection: KMS34_JCRB cell viability assay (AID 1918985); note: potency is the fitted concentration of half-maximal effect; nearly all actives have a fitted effect of over 40% in size
# In short: (§1)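 Inhibition of viability over 48 h was scored by ATP content (CellTiter-Glo) in 500-cell wells. Zero and full viability were defined by media-only and DMSO-only wells.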
# [2] = Quantitative High-Throughput drug screen in 47 multiple myeloma cell lines against the NCATS MIPE library collection: OCIMY7_PLB cell viability assay (AID 1918987); note: nearly all actives have a fitted effect of over 65% in size; note: potency is the fitted concentration of half-maximal effect
# In short: as §1
# [3] = Quantitative High-Throughput drug screen in 47 multiple myeloma cell lines against the NCATS MIPE library collection: OCIMY5_PLB cell viability assay (AID 1918988); note: potency is the fitted concentration of half-maximal effect; nearly all actives have a fitted effect of over 65% in size
# In short: as §1
# [4] = Quantitative High-Throughput drug screen in 47 multiple myeloma cell lines against the NCATS MIPE library collection: OPM1_PLB cell viability assay (AID 1918989); note: potency is the fitted concentration of half-maximal effect; nearly all actives have a fitted effect of over 40% in size
# In short: as §1
# [5] = Quantitative High-Throughput drug screen in 47 multiple myeloma cell lines against the NCATS MIPE library collection: XG1_PLB cell viability assay (AID 1919866); note: nearly all actives have a fitted effect of over 35% in size; note: potency is the fitted concentration of half-maximal effect
# In short: as §1
# [6] = Quantitative High-Throughput drug screen in 47 multiple myeloma cell lines against the NCATS MIPE library collection: VP6_DJ cell viability assay (AID 1919867); note: nearly all actives have a fitted effect of over 40% in size; note: potency is the fitted concentration of half-maximal effect
# In short: as §1
# [7] = Quantitative High-Throughput drug screen in 47 multiple myeloma cell lines against the NCATS MIPE library collection: PE2_PLB cell viability assay (AID 1919869); note: nearly all actives have a fitted effect of over 35% in size; note: potency is the fitted concentration of half-maximal effect
# In short: as §1
# [8] = Quantitative High-Throughput drug screen in 47 multiple myeloma cell lines against the NCATS MIPE library collection: PCM6_Riken cell viability assay (AID 1919870); note: potency is the fitted concentration of half-maximal effect; nearly all actives have a fitted effect of over 30% in size
# In short: as §1
# [9] = qHTS drug screen for cell cycle checkpoint inhibitors in PARPi-resistant BRCA-mutant ovarian cancer cell lines. (AID 1963452; calls by dose curve); settings: PEO1/OlaR viability, CellTiter-Glo luminescence, 96 h, stronger effect = lower value
# In short: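 PEO1, PEO4 and PEO1/OlaR ovarian cancer cells, 600 per well, exposed 96 h at 37C to a dilution series. Viability read by CellTiter-Glo luminescence, normalized to DMSO and empty wells; activity summarized as Z-AUC.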
# [10] = Quantitative High-Throughput drug screen in 47 multiple myeloma cell lines against the NCATS MIPE library collection: L363_DSMZ cell viability assay (AID 1918984); note: nearly all actives have a fitted effect of over 40% in size; note: potency is the fitted concentration of half-maximal effect
# In short: as §1
# [11] = Quantitative High-Throughput drug screen in 47 multiple myeloma cell lines against the NCATS MIPE library collection: XG6_PLB cell viability assay (AID 1919865); note: nearly all actives have a fitted effect of over 40% in size; note: potency is the fitted concentration of half-maximal effect
# In short: as §1
# [12] = Quantitative High-Throughput drug screen in 47 multiple myeloma cell lines against the NCATS MIPE library collection: UTMC2_PLB cell viability assay (AID 1919868); settings: CellTiter-Glo ATP luminescence, 48 h; viability (% of DMSO control): at 45.8 µM (top of the series) unless noted; note: potency is the fitted concentration of half-maximal effect; nearly all actives have a fitted effect of over 55% in size
# In short: as §1
# [13] = Quantitative High-Throughput drug screen in 47 multiple myeloma cell lines against the NCATS MIPE library collection: RPMI8226_ATCC cell viability assay (AID 1919871); note: nearly all actives have a fitted effect of over 30% in size; note: potency is the fitted concentration of half-maximal effect
# In short: as §1
# [14] = Quantitative High-Throughput drug screen in 47 multiple myeloma cell lines against the NCATS MIPE library collection: OPM2_DSMZ cell viability assay (AID 1919872); note: nearly all actives have a fitted effect of over 30% in size; note: potency is the fitted concentration of half-maximal effect
# In short: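 Myeloma cells (500 per well) were exposed to MIPE 4.0 compounds by pin transfer and incubated 48 hours at 37C, 5% CO2. Viability was read as ATP by CellTiter-Glo luminescence, normalised to DMSO (100%) and media-only (0%) wells.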
# [15] = Quantitative High-Throughput drug screen in 47 multiple myeloma cell lines against the NCATS MIPE library collection: KMS11_JCRBsus cell viability assay (AID 1919873); note: nearly all actives have a fitted effect of over 50% in size; note: potency is the fitted concentration of half-maximal effect
# In short: as §1
# [16] = Quantitative High-Throughput drug screen in 47 multiple myeloma cell lines against the NCATS MIPE library collection: U266_ATCC cell viability assay (AID 1919864); note: nearly all actives have a fitted effect of over 35% in size; note: potency is the fitted concentration of half-maximal effect
# In short: as §1
# [17] = Quantitative High-Throughput drug screen in 47 multiple myeloma cell lines against the NCATS MIPE library collection: KMS28BM_JCRB cell viability assay (AID 1919874); note: nearly all actives have a fitted effect of over 35% in size; note: potency is the fitted concentration of half-maximal effect
# In short: as §1
# [18] = qHTS for identification of novel therapeutic agents for treatment of microphthalmiaassociated transcription factor (MiT) renal cell carcinoma (RCC) (AID 1963991; calls by dose curve; note: potency is the fitted concentration of half-maximal effect); settings: CellTiter-Glo, 48 h; for z-score: stronger effect = lower value
# In short: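 Curves over 11 concentrations were fitted to CellTiter-Glo luminescence, scaled between empty wells (0%) and DMSO (100%) viability. Cells were UOK109, UOK124 and UOK145 TFE3-fusion RCC lines at 500/well, exposed 48 hours at 37 C.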
# [19] = Quantitative High-Throughput drug screen in 47 multiple myeloma cell lines against the NCATS MIPE library collection: SKMM1_PLB cell viability assay (AID 1919863); settings: SKMM1 myeloma viability, CellTiter-Glo ATP, 48 h; viability: stronger effect = lower value
# In short: as §1
# [20] = measured here: PEO1 parental Z-AUC
# [21] = TFE3-RCC UOK109 viability, measured here: UOK109 Z-AUC
# [22] = TFE3-RCC viability, measured here: UOK124 Z-AUC
# [23] = TFE3-RCC viability, measured here: UOK145 Z-AUC
structure (smiles),measurement,setting,value
C=CC(=O)Nc1cccc(Oc2nc(Nc3ccc(N4CCN(C)CC4)cc3OC)ncc2Cl)c1,Potency,[1],16.6 µM (active)
same,Potency,[2],0.001 µM (active)
same,Potency,[3],0.0026 µM (active)
same,Potency,[4],0.662 µM (active)
same,Potency,[5],0.0047 µM (active)
same,Potency,[6],0.0187 µM (active)
same,Potency,[7],0.526 µM (active)
same,Potency,[8],7.43 µM (active)
same,Z-AUC,[9],-0.915 (inactive)
same,Z-AUC,[9]; [20],-0.879
same,Z-AUC,[9]; measured here: PEO4 Z-AUC,-0.954
COc1cc(Nc2ncc(F)c(Nc3ccc4c(n3)N(COP(=O)(O)O)C(=O)C(C)(C)O4)n2)cc(OC)c1OC,Potency,[10],2.35 µM (active)
same,Potency,[3],26.4 µM (active)
same,Potency,[4],1.87 µM (active)
same,Potency,[11],1.48 µM (active)
same,Potency,[5],0.662 µM (active)
same,Potency,[6],1.48 µM (active)
same,Potency,[12],5.26 µM (active)
same,Potency,[7],1.18 µM (active)
same,Potency,[8],9.35 µM (active)
same,Potency,[13],20.9 µM (active)
same,Potency,[14],18.7 µM (active)
same,Potency,[15],2.96 µM (active)
same,Z-AUC,[9],0.561 (inactive)
same,Z-AUC,[9]; [20],0.402
same,Z-AUC,[9]; measured here: PEO4 Z-AUC,0.538
CN(C1CCc2c(c3ccccc3n2CC(=O)O)C1)S(=O)(=O)c1ccc(F)cc1 (configuration not stated),Potency,[10],1.48 µM (active)
same,Potency,[3],4.69 µM (active)
same,Potency,[16],18.7 µM (active)
same,Potency,[11],1.87 µM (active)
same,Potency,[5],3.72 µM (active)
same,Potency,[6],0.0743 µM (active)
same,Potency,[7],inactive
same,Potency,[8],3.72 µM (active)
same,Potency,[13],inactive
same,Potency,[14],inactive
same,Potency,[17],0.296 µM (active)
COc1cc2c(Nc3ccc(NC(=O)c4ccccc4)cc3)ncnc2cc1OCCCN1CCOCC1,Potency,[10],inactive
same,Potency,[2],2.64 µM (active)
same,Potency,[3],18.7 µM (active)
same,Potency,[4],20.9 µM (active)
same,Potency,[11],14.8 µM (active)
same,Potency,[5],20.9 µM (active)
same,Potency,[6],14.8 µM (active)
same,Potency,[7],20.9 µM (active)
same,Potency,[13],23.5 µM (active)
same,Potency,[15],10.5 µM (active)
same,Z-AUC,[9],0.665 (inactive)
same,Z-AUC,[9]; [20],0.378
same,Z-AUC,[9]; measured here: PEO4 Z-AUC,-0.00174
CCc1cc2c(cc1N1CCC(N3CCOCC3)CC1)C(C)(C)c1[nH]c3cc(C#N)ccc3c1C2=O,Potency,[2],1.48 µM (active)
same,Z-AUC,[9],0.0393 (inactive)
same,Z-AUC,[9]; [20],-0.229
same,Z-AUC,[9]; measured here: PEO4 Z-AUC,-0.554
O=C(c1cncc(Br)c1)N1CCC(N2CCCC2)CC1,Potency,[10],inactive
same,Potency,[2],inactive
same,Potency,[16],inactive
same,Potency,[11],inactive
same,Potency,[5],inactive
same,Potency,[6],inactive
same,Potency,[7],inactive
same,Potency,[13],inactive
same,Potency,[14],inactive
same,Potency,[15],inactive
same,Potency,[17],inactive
same,Z-AUC,[9],-0.226 (inactive)
same,Z-AUC,[9]; [20],-0.235
same,Z-AUC,[9]; measured here: PEO4 Z-AUC,0.232
same,z-score,[18]; [21],0.796
same,z-score,[18]; [22],0.785
same,z-score,[18]; [23],0.752
Cc1cccc(C=NNc2cc(N3CCOCC3)nc(OCCc3ccccn3)n2)c1,Potency,[10],0.235 µM (active)
same,Potency,[3],23.5 µM (active)
same,Potency,[4],4.18 µM (active)
same,Potency,[19],16.6 µM (active)
same,Potency,[11],16.6 µM (active)
same,Potency,[5],23.5 µM (active)
same,Potency,[7],18.7 µM (active)
same,Potency,[13],18.7 µM (active)
same,Potency,[14],6.62 µM (active)
same,Potency,[15],2.64 µM (active)
same,Potency,"[18]; TFE3-RCC UOK109 viability, active = Z-AUC below -0.8 in all three lines",0.118 µM (active)
same,z-score,[18]; [21],-0.897
same,z-score,[18]; [22],-1.42
same,z-score,[18]; [23],-0.962
CC[C@H](CO)Nc1nc(NCc2ccccc2)c2ncn(C(C)C)c2n1,Potency,[1],26.4 µM (active)
same,Potency,[2],16.6 µM (active)
same,Potency,[3],18.7 µM (active)
same,Potency,[4],23.5 µM (active)
same,Potency,[16],23.5 µM (active)
same,Potency,[11],14.8 µM (active)
same,Potency,[5],16.6 µM (active)
same,Potency,[6],18.7 µM (active)
same,Potency,[12],23.5 µM (active)
same,Potency,[7],14.8 µM (active)
same,Z-AUC,[9],0.956 (inactive)
same,Z-AUC,[9]; [20],1.03
same,Z-AUC,[9]; measured here: PEO4 Z-AUC,1.29
CN(C)CC(C)(C)CNc1nn2c(-c3ccccc3)nnc2cc1C1CCC1,Potency,[6],10.5 µM (active)
same,Potency,[12],1.05 µM (active)
same,Potency,[7],11.8 µM (active)
same,Potency,[13],inactive
same,Potency,[14],inactive
same,Potency,[15],inactive
same,Z-AUC,[9],0.384 (inactive)
same,Z-AUC,[9]; [20],0.768
same,Z-AUC,[9]; measured here: PEO4 Z-AUC,0.988
